About 79,000 compounds went through this panel and 15% of them were active in at least one assay; those are over-represented in the sample as a whole. A number with no mark means an inactive call. Activity calls are given as the source filed them. Cut-off read from the data, not from the text of the source: active = growth inhibition above about 70%; inactive = the rest.
assay: NCI Yeast Anticancer Drug Screen. Data for the rad18 strain (AID 177); conditions: S. cerevisiae rad18 mutant growth inhibition; at 1.2 µM; stronger effect = higher value
Summary of the method: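 Compounds are applied to a repair-deficient yeast strain, and growth is compared with that of vehicle-treated cultures to give percent inhibition.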

Row | SMILES | growth inhibition
1 | O=C1/C(=C/c2ccccc2)CCCC1CN1CCCCC1 (stereo not given) | 34%
2 | C#CCN(Cc1ccc2nc(N)[nH]c(=O)c2c1)c1ccc(C(=O)NC(CCC(=O)O)C(=O)O)cc1 (stereo not given) | -2%
3 | O=C(O)CNC(=S)Nc1ccccc1 | -56%
4 | N/C(=N/N=C/c1cc(Br)cc(Br)c1O)NO | -30%
5 | C[Si](C)(C)/C=C/CCNC(C#N)c1ccccc1 (stereo not given) | -33%
6 | CCCCCCCCCCCCCCCCOP(=O)(O)OCC(N)C(=O)O (stereo not given) | -25%
7 | CC1=C(C(=O)NCc2ccccc2)C(c2ccccc2)C(C(=O)NCc2ccccc2)=C(C)N1 | 2%
8 | O=[N+]([O-])c1cc(S(=O)(=O)Nc2ccccc2)ccc1Nc1ccccc1 | -3%
9 | COc1cc2ccnc(-c3c4ccccc4c(N)c4c(OC)c(OC)ccc34)c2cc1OC | 0%
10 | CCOC(=O)C1=C(C)NC(C)=C(C(=O)OCCNC(=O)c2ccc(N=[N+]=[N-])cc2)C1c1ccccc1C(F)(F)F (stereo not given) | 3%
11 | Cc1cc(C)c(NC(=S)NC(=O)c2ccccc2)cc1C | -75%
12 | CNCCCNc1c2ccccc2nc2cccc([N+](=O)[O-])c12 | 92% (active)
13 | COc1c(O)c(C=O)c(Br)c(C=O)c1O | 0%
14 | Cc1c(C)c(C)c(CSC(=N)N)c(C)c1C | -56%
15 | O=C(CSC(=S)N1CCCCC1)Nc1nc2c(s1)CCCC2 | 27%
16 | CNC(=O)OCc1c(COC(=O)NC)c(-c2ccc(Cl)cc2)n2c1CCC2 | -28%
17 | CC(=O)OC1CC2C(C)(C)C(=O)C=C[C@]2(C)C2CCC3(C)C(=CCC3[C@H](CO)C[C@H](O)C(=O)C(C)(C)O)[C@]12C (stereo not given in full) | -21%
18 | CCCCCCOC(=O)NCCOC(=O)Nc1ccccc1 | 2%

Row | SMILES | growth inhibition
19 | C[C](C)(C)[Ge]([O][Ge]([c]1ccccc1)[c]1ccccc1)([O][Ge]([c]1ccccc1)[c]1ccccc1)[C](C)(C)C | 4%
20 | CCc1c(Cl)c(C)cc(O)c1Cl | -20%
21 | Cc1nc(Nc2ccccc2[N+](=O)[O-])sc1C(=O)CC(=O)C(=O)Nc1c(C(C)C)cccc1C(C)C | -3%
22 | O=[N+]([O-])c1cccc2nc3ccccc3c(NCCCn3ccnc3[N+](=O)[O-])c12 | 90% (active)
23 | CCCCCCC(O)CNCc1ccnc2ccc(OC)cc12 (stereo not given) | 7%
24 | Cc1c2cccc(Sc3ccccc3)c2c2c3c(cccc13)[S+](c1ccccc1)C2 (stereo not given) | 28%
25 | C=C1CCC(O)C/C1=C/C=C1\CCCC2(C)C1CCC2C(C)CCCC(C)C (stereo not given) | -10%
26 | NC1=NNC2(C(N)=N1)c1ccccc1-c1ccccc12 | -4%
27 | COc1cc2cc3c4cc(OC)c(OC)cc4cc[n+]3c(C)c2cc1OC | -23%
28 | COC(=O)NC1C(C)OC(OC2C/C=C(/C)C3C=CC4C(OC5CC(OC6CC(O)C(OC7CC(O)C(OC)C(C)O7)C(C)O6)C(O)C(C)O5)C(C)CC(C)C4C3(C)/C(O)=C3\C(=O)OC4(CC(C)C(CO)=CC4/C=C\2C)C3=O)CC1(C)[N+](=O)[O-] (stereo not given) | 1%
29 | O=C1CSC(c2cccc(Cl)c2)N1c1ccc(-c2ccc(-n3c(-c4ccccc4)nc4ccccc4c3=O)cc2)cc1 (stereo not given) | 0%
30 | CCOC(=O)C(C(=O)OCC)=P(c1ccccc1)(c1ccccc1)c1ccccc1 | 1%
31 | O=C(Oc1ccc2c(c1)CN(Cc1ccccc1)CO2)c1ccccc1 | 17%
32 | CN(C)[C@@H]1C(=O)C(C(N)=O)=C(O)[C@@]2(O)C(=O)C3=C(O)c4c(O)cccc4C[C@H]3C[C@@H]12 | -7%
33 | O=[N+]([O-])c1ccc2c(c1)/C(=N/N=C1c3ccccc3Cc3ccccc31)c1cc([N+](=O)[O-])cc([N+](=O)[O-])c1-2 | 50%
34 | Cc1nc2c(Br)cc(Br)cc2c(=O)n1-c1ccccc1NC1OCC(O)C(O)C1O (stereo not given) | 42%
35 | Cc1cc(N(CCOS(C)(=O)=O)CCOS(C)(=O)=O)ccc1C=Nc1ccc(-c2nc(Cc3ccccc3)sc2C)cc1 | 41%

Reference: PubChem BioAssay (NCI)
